Screening results as filed in PubChem.
LEDGF integ inh: blocks HIV-1 LEDGF/p75-dependent DNA integration. hit rate 0.64% among 370,000. TR-FRET IN-LEDGF/p75 DNA integration, Eu/Cy5. inhibition, % at 3.7 µM;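 active = inhibition above the screen-wide mean plus 3 SD, cut at about 13% in these data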;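 note: signal is the Cy5 over europium emission ratio at 671 and 618 nm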
UHRF1 MBD2 ctr: UHRF1 methyl-DNA binding inhibition; Q96T88; UHRF1 binding to methylated oligo, TR-FRET; inhibition, % at 4.4 µM; hit rate 0.75% among 370,000; AID 687016; in the data active = inhibition above about 21%;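 note: UHRF1 SRA domain binding a hemimethylated CpG hairpin DNA probe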
MBD2 DNA inh: blocks human MBD2 binding to methylated DNA; TR-FRET, MBD2 binding to methylated oligonucleotide; inhibition, % at 4.4 µM; hit rate 0.31% among 370,000; AID 686964; in the data active = inhibition above about 13%
Target sequence (Q9UBB5 whole entry, looked up): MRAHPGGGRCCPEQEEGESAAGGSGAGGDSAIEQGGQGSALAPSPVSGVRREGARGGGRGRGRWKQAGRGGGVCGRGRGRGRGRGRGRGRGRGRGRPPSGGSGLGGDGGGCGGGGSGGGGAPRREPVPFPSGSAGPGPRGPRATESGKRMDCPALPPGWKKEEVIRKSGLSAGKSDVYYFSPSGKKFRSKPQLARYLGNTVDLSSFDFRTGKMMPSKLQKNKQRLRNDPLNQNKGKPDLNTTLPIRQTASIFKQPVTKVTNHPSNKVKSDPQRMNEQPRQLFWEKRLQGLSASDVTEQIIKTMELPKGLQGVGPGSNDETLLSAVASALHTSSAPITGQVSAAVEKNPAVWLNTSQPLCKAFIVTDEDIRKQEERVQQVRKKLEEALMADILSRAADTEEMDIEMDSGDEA
PLCb3 inh: PLC-beta3 (human) inhibition, primary screen; Q01970; Purified PLC-beta3, fluorogenic substrate, fluorescence; inhibition, % at 12.2 µM; hit rate 0.18% among 370,000; in the data active = inhibition above about 11%
PLC-gamma1 inh: PLC-gamma1 (human) inhibition, primary screen | purified PLC-gamma1, fluorogenic substrate, fluorescence | inhibition, % at 12.2 µM | hit rate 0.84% among 370,000
PLCgamma1 ctr: inhibits human PLC-gamma1 in PLC-beta3 counter-screen | shares compounds with PLC-gamma1 inh | purified PLC-gamma1, fluorogenic substrate, fluorescence | inhibition, % at 12.3 µM | hit rate 3.1% among 3,300
PLCb3 confirm: human PLC-beta3 inhibition, confirmation; shares compounds with PLC-gamma1 inh; purified PLC-beta3, fluorogenic substrate fluorescence; inhibition, % at 12.3 µM; hit rate 1% among 3,300; AID 743261; in the data active = inhibition above about 11%
Large screens that a line does not name were inactive (follow-up assays come after a bar, where shown). In the library only some 2.4% were active in any assay of this set; here they are far more common. Cut-off read from the data, not from the text of the source, unless noted: active = inhibition above about 9.5%; inactive = the rest.

CCCCN(C)S(=O)(=O)c1ccc2[nH]c(=O)oc2c1	none
O=C(CN1CCN(c2ccccc2)CC1)NC(=O)NCc1ccco1	PLC-gamma1 inh 11 | PLCgamma1 ctr inactive | PLCb3 confirm inactive
O=C(CC1SC(=Nc2ccccc2)N(CCCCO)C1=O)NCc1ccccc1 (stereo not drawn)	none
Cc1nn(C)c(Oc2ccccc2)c1CCNC(=O)CC(C)C	none
COc1ccc(OC)c(NC(=O)COc2coc(CN3CCc4ccccc43)cc2=O)c1	none
Cc1onc(-c2ccccc2)c1NC(=O)N(CCC#N)Cc1cccs1	PLC-gamma1 inh 10.0 | PLCgamma1 ctr inactive | PLCb3 confirm inactive
Cc1ccc(/C=C/C(=O)O)cc1S(=O)(=O)N1CCc2ccccc2C1	PLC-gamma1 inh 11 | PLCgamma1 ctr inactive | PLCb3 confirm inactive
O=C1NC(=S)SC1=C1CCCC1	UHRF1 MBD2 ctr 21, PLC-gamma1 inh 26 | PLCgamma1 ctr 16 | PLCb3 confirm inactive
CCCOc1ccc(C(=O)Nc2ccc(NC(=O)c3cccs3)cc2)cc1	none
CCC(=O)c1cn(CC(=O)NCc2ccco2)c2ccccc12	PLC-gamma1 inh 10.0 | PLCgamma1 ctr inactive | PLCb3 confirm inactive
O=C(Nc1ccc(S(=O)(=O)Nc2ncccn2)cc1)c1ccc(Br)s1	PLC-gamma1 inh 10.7 | PLCgamma1 ctr inactive | PLCb3 confirm inactive
O=C1NC(=O)/C(=C\c2ccc(Br)o2)S1	UHRF1 MBD2 ctr 45, PLC-gamma1 inh 15 | PLCgamma1 ctr inactive | PLCb3 confirm inactive
COc1ccc(CNC(=O)O[C@H]2CC[C@@]34CCCN3C(=O)CCC[C@H]4C2)cc1	none
C=COc1ccc(N2C(=O)c3ccccc3OC2C)cc1 (stereo not drawn)	PLC-gamma1 inh 14 | PLCgamma1 ctr inactive | PLCb3 confirm inactive
COc1ccc(-c2cc(C(=O)Nc3ccc(C)c(C)c3)no2)cc1	PLC-gamma1 inh 12 | PLCgamma1 ctr inactive | PLCb3 confirm inactive
COc1ccc(CNS(=O)(=O)CC2NCc3cc(OC)ccc32)cc1 (stereo not drawn)	none
Cn1cc(Br)c(C(=O)NC2C3CC4CC(C3)CC2C4)n1 (stereo not drawn)	none
CC(C)[C@@H]1NC(=O)[C@H]2C[C@@]3(c4ccccc4)c4ccccc4N[C@H]3N2C1=O	none
CCC(CC)C(=O)Nc1c2c(nn1-c1ccc(OC)cc1)CS(=O)C2 (stereo not drawn)	UHRF1 MBD2 ctr 39, PLC-gamma1 inh 12 | PLCgamma1 ctr inactive | PLCb3 confirm inactive
CCN(CC)CCc1nc(-c2ccccc2)no1	PLC-gamma1 inh 11 | PLCgamma1 ctr inactive | PLCb3 confirm inactive
NC(=O)c1ccc(NC(=O)COC(=O)CCSc2ccccc2)cc1	none
Cc1ccccc1CN1CCCCC(NC(=O)c2ccc(-c3ccccc3)cc2)C1=O (stereo not drawn)	PLC-gamma1 inh 12 | PLCgamma1 ctr inactive | PLCb3 confirm inactive
Cc1ccc(C2CC(=O)C=C(NCC(C)C)C2)cc1 (stereo not drawn)	none
CCC(C(=O)Nc1ccccc1N1CCCC1)c1ccccc1F (stereo not drawn)	none
COC(=O)CCC(=O)N1CCC(CCC(=O)NCc2ccc(F)cc2)CC1	PLC-gamma1 inh 13 | PLCgamma1 ctr inactive | PLCb3 confirm inactive
CCCCOc1ccc(C(=O)NC2CCCCN(Cc3cccc(C(F)(F)F)c3)C2=O)cc1 (stereo not drawn)	PLC-gamma1 inh 10 | PLCgamma1 ctr inactive | PLCb3 confirm inactive
CC(C)N1CCCCC(NC(=O)c2ccc(F)cc2)C1=O (stereo not drawn)	none
COc1ccc(S(=O)(=O)Nc2c(C)nc3nc[nH]n3c2=O)cc1	none
C=CCNc1nc(Cl)nc(Nc2ccccc2)n1	PLC-gamma1 inh 11 | PLCgamma1 ctr inactive | PLCb3 confirm inactive
CCOC(=O)c1sc(N)c(C#N)c1CSc1nc2ccc(C)cc2[nH]1	none
COc1ccc(S(=O)(=O)N2CCCCCC2)cc1C(=O)N(C)CC(=O)Nc1ccccc1Br	PLC-gamma1 inh 10 | PLCgamma1 ctr inactive | PLCb3 confirm inactive
CCOC(=O)Cc1nc(N2CCN(C(=O)C3CCCO3)CC2)c2c(C)c(C(=O)OCC)sc2n1 (stereo not drawn)	none
S=C(Nc1cccc(Cl)c1)OCCN1CCCC12CCC(c1ccccc1)CC2 (stereo not drawn)	none
ONC(=Nc1ccc(Cl)cc1)c1ccccc1	PLCb3 inh 12 | PLCgamma1 ctr inactive | PLCb3 confirm 12
CN(Cc1ccccc1)C(=O)c1ccc2sc([C@H]3C[C@H](O)[C@@H](CO)O3)nc2c1	none
CCCCNC(=O)C[C@H]1C[C@@]2(C(=O)OC)C(=C[C@H](COCc3ccccc3)O[C@@H]2C)N(Cc2ccco2)C1=O	none
CN(C)CCN(Cc1ccc(Cl)cc1)c1ccccn1	none
Cc1c[nH]c2cccc(-c3cc4ccccc4o3)c12	none
CCOC(=O)[C@]12CCCCC/C=C\1N(Cc1ccc(OC)cc1)C(=O)[C@H]2CC(=O)NCCCCc1ccccc1	none
Cc1[nH]c2ccc(C(=O)O)cc2c1C	none
O=[N+]([O-])c1ccc(C(O)C(CO)NC(=S)Nc2ccccc2)cc1 (stereo not drawn)	PLC-gamma1 inh 9.8 | PLCgamma1 ctr inactive | PLCb3 confirm inactive
NCCCC[C@@H](C(=O)N1CCNCC1)n1cc([C@@H](N)CC(N)=O)nn1	none
Cc1cccc(NC(=O)Nc2c(-c3ccc(C(F)(F)F)cc3)nc3ncccn23)c1	none
CC(C)N1CC2(CC(c3ccccc3F)=NO2)CN1C(=O)c1ccc(C(C)(C)C)cc1 (stereo not drawn)	none
CCOc1ccc(CCNC(=O)C2CCCN(S(=O)(=O)N3CCCCC3)C2)cc1OCC (stereo not drawn)	none
C/C(CC(=O)NC1CCCC1)=N\NC(=O)c1ccc([N+](=O)[O-])c(Cl)c1	PLC-gamma1 inh 14 | PLCgamma1 ctr inactive | PLCb3 confirm inactive
Cc1cccc(CN2CCN(CC(=O)NCc3ccc(F)cc3)C2=O)c1	PLC-gamma1 inh 11 | PLCgamma1 ctr inactive | PLCb3 confirm inactive
Cc1cc(C)cc(NC(=O)C2(c3cccs3)CCOCC2)c1	PLC-gamma1 inh 9.8 | PLCgamma1 ctr inactive | PLCb3 confirm inactive
O=C(O)c1ccc(OCc2occc2C(=O)O)cc1	PLC-gamma1 inh 13 | PLCgamma1 ctr inactive | PLCb3 confirm inactive
CC1=NN(c2ccccc2)C(=O)C1C(=S)SC1CC(=O)NC1=O (stereo not drawn)	none
O=C(COc1ncnc2ccccc12)NC1CCS(=O)(=O)C1 (stereo not drawn)	PLC-gamma1 inh 10.2 | PLCgamma1 ctr inactive | PLCb3 confirm inactive
